Rac1 wt modul: wildtype Rac1 GTP binding modulators, primary screen, biochemical, GST-Rac1 beads, flow cytometry, multiplex | fluorescent GTP binding; actives lie on both sides; 0 = cold GTP competed, 100 = untreated | 190,000 compounds, 0.27% hits | Ras-related C3 botulinum toxin substrate 1 (Homo sapiens), P63000 | GTP binding activity (% of control), % at 10 µM | AID 757, 2007;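 active = GTP binding activity at least 20 points away from the 100% control level, either lower or higher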
HRas wt GTP bind: modulators of GTP binding to HRas wildtype, primary screen, biochemical, bead-based flow cytometry, multiplex; GTPase HRas (Homo sapiens), P01112; GST-Ras wt beads, Bodipy-FL-GTP binding; actives lie on both sides; GTP binding activity, % at 10 µM; 190,000 compounds, 0.14% hits; AID 759, 2007;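 active = GTP binding activity at least 20% away from the 100% baseline, either lowered as inhibitor or raised as activator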;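 also: 0% = unlabeled GTP competition control and 100% = no-compound control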
Target sequence (P01112 whole entry, looked up): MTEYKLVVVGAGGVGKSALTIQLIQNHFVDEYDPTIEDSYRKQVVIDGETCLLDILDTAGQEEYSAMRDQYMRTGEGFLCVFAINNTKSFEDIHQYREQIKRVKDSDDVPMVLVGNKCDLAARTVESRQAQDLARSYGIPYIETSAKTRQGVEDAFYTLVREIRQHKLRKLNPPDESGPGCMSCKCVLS
Cdc42 wt: modulators of GTP binding to wildtype Cdc42, primary screen, biochemical, multiplex bead flow cytometry, Bodipy-GTP; Cell division control protein 42 homolog (Homo sapiens), P60953; GST-Cdc42 beads; actives lie on both sides; percent activity (GTP binding), % at 10 µM; 190,000 compounds, 0.2% hits;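 active = percent activity GTP binding at least 20 points away from the 100% baseline, either down as inhibitor or up as activator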;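 also: median bead fluorescence of bound Bodipy-FL-GTP at 100 nM; 0% = excess unlabeled GTP control and 100% = no compound control; below 100% means less GTP binding so inhibitor and above means activator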
Target sequence (P60953 whole entry, looked up): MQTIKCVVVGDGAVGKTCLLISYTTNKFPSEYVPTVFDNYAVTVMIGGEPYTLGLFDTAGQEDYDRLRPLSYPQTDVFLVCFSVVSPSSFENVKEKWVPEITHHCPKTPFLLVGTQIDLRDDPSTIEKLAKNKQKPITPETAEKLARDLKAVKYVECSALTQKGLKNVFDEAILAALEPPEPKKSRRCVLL
Rab2 wt GTP: modulators of GTP binding to Rab2A wildtype, primary screen, biochemical, dog, bead-based flow cytometry, multiplex; Ras-related protein Rab-2A (Canis lupus familiaris), P61105; GST-Rab2 wt beads, Bodipy-GTP binding; GTP binding activity, % at 10 µM; 190,000 compounds, 0.19% hits;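 active = GTP binding activity at least 20 points away from 100%, either lowered or raised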;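 also: 0% = beads with excess unlabeled GTP and 100% = no-compound control corrected for plate trend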
Rab7 wt modul: modulators of GTP binding to Rab7, primary screen, biochemical, wildtype, multiplex bead flow cytometry | AID 758, 2007 | Rab7 GTPase wild type (dog), Bodipy-FL-GTP binding | GST-Rab7 beads, fluorescent GTP binding; actives lie on both sides; untreated = 100%, excess cold GTP = 0% | GTP binding activity (percent of control), % at 10 µM | 190,000 compounds, 0.055% hits;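 active = fluorescent GTP binding to Rab7 beads changed by at least 20 points from the 100% baseline, either direction, mostly lower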;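 also: median green fluorescence of bound Bodipy-FL-GTP per Rab7 bead population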
Rac1 act GTP bind: GTP binding modulators of activated mutant Rac1, primary screen, biochemical, bead-based flow cytometry, multiplex, fluorescent GTP; Ras-related C3 botulinum toxin substrate 1 (Homo sapiens), P63000; AID 764, 2007; 190,000 compounds, 0.11% hits; GST-Rac1 activated beads; actives lie on both sides; 100% means binding = to untreated wells; percent activity (GTP binding), % at 10 µM;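 active = GTP binding at least 20 percentage points away from the 100% baseline, in either direction, so actives lie on both sides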
* hit, by the source's call; / = no result shown; [ ] = dose if it differs, or a comment. Most compounds without a hit are left out; they make up all but 0.4% or so of the library.

SMILES	Rac1 wt modul	HRas wt GTP bind	Cdc42 wt	Rab2 wt GTP	Rab7 wt modul	Rac1 act GTP bind
COc1cc(/C=N/Nc2ccc(S(N)(=O)=O)cc2)cc(OC)c1OC	79*	89	89	89	98	88
CN1CCN(CCC(=O)N2c3ccccc3Sc3ccc(Cl)cc32)CC1	102	100	104	98	98	97
COc1ccccc1C(=O)N=Nc1c(O)[nH]c2ccc([N+](=O)[O-])cc12	45*	53*	51*	51*	66*	66*
O=C(Nc1cccc(-c2nnc(-c3ccco3)o2)c1)c1ccccc1	76*	84	83	85	89	90
CC1CC(C)CN(C(=O)c2cc3cc(Br)cc(Br)c3o2)C1 (stereo unspecified)	91	95	96	95	92	94
Cc1ccc(-n2c3nc(=O)[nH]c(=O)c-3cc3cc([N+](=O)[O-])ccc32)cc1	77*	82	80	82	87	80
COc1ccc2ccccc2c1/C=N/NC(=S)Nc1cc(S(=O)(=O)N2CCOCC2)ccc1N1CCOCC1	106	103	108	100	97	101
COc1ccc2nc(NNC(=O)c3cc(=O)c4ccccc4o3)sc2c1	90	90	86	87	99	84
Cc1ccc(C)c(N2CCN(C(=O)CN(C)S(=O)(=O)c3ccc4c(c3)CCC(=O)N4)CC2)c1	79*	82	76*	77*	84	80
O=C1/C(=C\c2cccnc2)Sc2ccccc21	84	90	72*	89	90	88
COC(=O)c1cc2nc(-c3ccc(OC)c(OC)c3)cc(C(F)(F)F)n2n1	100	99	98	99	101	100
Cc1nn(-c2ccc(F)cc2)c(Cl)c1/C=C(\CCC(=O)O)c1nc2ccccc2s1	72*	80	68*	76*	79*	65*
COc1ccc(OCC(=O)Nc2nonc2NC(=O)COc2ccc(OC)cc2)cc1	79*	85	84	82	95	88
N#C/C(=C/c1ccc([N+](=O)[O-])cc1)C(=O)Nc1ccccc1O	98	96	91	93	94	97
CSC1=N/C(=C\c2ccc(C)cc2)C(=O)S1	103	105	107	104	98	99
O=C(O)c1cccc(Oc2ccc([N+](=O)[O-])cc2)c1	141*[activator]	117	127*[activator]	121*[activator]	115	120*[activator]
COc1ccc(C)cc1NC(=O)COC(C)=O	137*[activator]	105	120*[activator]	108	103	107
COCCOC(=O)C1=C(C)N=C2SCCC(=O)N2C1c1ccc(OC(=O)c2ccco2)cc1 (stereo unspecified)	103	102	103	102	97	102
O=C(O)c1cc(-c2ccc(/C=C3\NC(=O)N(c4ccc(Cl)cc4)C3=O)o2)ccc1Cl	74*	81	74*	80	94	77*
COc1ccc(CN2C(=O)/C(=C/c3ccc(-c4ccc(Cl)c(C(=O)O)c4)o3)SC2=S)cc1	76*	73*	75*	79*	84	76*
COc1ccc(CNc2nc3c(c(=O)n(Cc4ccc(Cl)cc4)c(=O)n3C)n2C)cc1	83	82	79*	78*	85	80
CCCC(=O)Nc1nc(C)c(-c2csc(Nc3cc(OC)ccc3OC)n2)s1	101	99	100	99	97	98
Cc1ccc(-c2ccc(/C=C3\SC(N4CCOCC4)=NC3=O)o2)cc1	76*	85	87	88	90	90
C(=N\N(Cc1ccccc1)c1ccccc1)/c1cccnc1	101	99	100	98	100	99
CCOC(=O)c1cc([N+](=O)[O-])c([N+](=O)[O-])cc1NC(C)=O	96	93	78*	91	91	80

Source: PubChem BioAssay
